Source: ChEMBL document CHEMBL3988442, “University of Dundee, Small-Polar-MMV Screening Library” (2021)
Values joined by “and” are separate entries in the source; they are usually repeats but may differ in a detail not shown here. Equal values may be shown once. The campaign covered roughly 34,000 compounds. About 290 (0.85%) showed an effect of 50% or more. Many of the other results were omitted from the sample, so strong results are more common in it than they were.

System: Plasmodium falciparum
Test: Plasmodium falciparum sporozoite viability assay
Assay type: functional, organism-based
Parameters: scale not given: in the data most compounds retested in dose-response had high values

SMILES	Percent Effect [%]	Percent Effect (10 mM as filed; unlikely as a test dose)
Cc1nn(CC(C)C)c(N(C)C)c1CNCc1ccc2c(c1)OCO2	-0.9874	–
CCN1CCCn2c(nc(CNC(=O)c3ccsc3)cc2=O)C1	-13.03	–
CC(C)(C)c1cn2nc(N3CCCC(Cn4cncn4)C3)sc2n1 (stereo unspecified)	–	61.38% and 60.13% and 50.37%
Cc1cc(C)nc(Nc2nccnc2C2CCCN(CCO)C2)n1 (stereo unspecified)	-0.8244	–
CC(=O)NC1CCCN(C(=O)Nc2nnc(C(C)C)s2)C1 (stereo unspecified)	–	68.35% and 80.73%
CCC(=O)N1CCC(c2ncc(C(=O)Nc3ccccc3)c(C)n2)C1 (stereo unspecified)	8.085	–
Cn1ncc(NCc2cccc(F)c2)c(Cl)c1=O	2.958	–
CN(C)CCO[C@H]1CN(Cc2ccco2)[C@@H]2COC[C@H]12.O=C(O)C(F)(F)F.O=C(O)C(F)(F)F	12.07	–
Cc1ccc(Sc2ccc(N3CCC(C(=O)O)CC3)nn2)cc1	–	64.84% and 62.96%
COc1ccc(CN(C)[C@@H]2CN(C(=O)c3cnn(C)c3)C[C@H]2O)cc1	2.355	–
CCn1ncc2c1CCCC2NCc1cccc2c1OCO2 (stereo unspecified)	–	87.89% and 80.38% and 88.9%
CC(C)CN1C(=O)C[C@@H]2[C@@H]1CCN2Cc1cccc(C#N)c1.O=C(O)C(F)(F)F	7.99	–
COc1ccc(COCC(=O)N2CCN(CC(C)(C)O)CC2)cc1	–	7.514% and -16.19% and -8.725%
CC(CO)CN(Cc1ccccc1)Cc1cnc2ccccc2n1 (stereo unspecified)	–	33.49% and 37.4%
CC(NCC1=Cc2cc(Cl)ccc2OC1)c1nnc2n1CCCC2 (stereo unspecified)	-0.2255	–
CNc1nc2c(s1)C(=O)CN(C(=O)[C@@H](N)Cc1cccc(OC)c1)C2	-10.92	–
CC(NC(=O)NCCn1ccnc1)c1ccc2c(c1)OCCO2 (stereo unspecified)	-2.596	–
CC(NC(=O)c1cc(C(C)C)[nH]n1)C(=O)Nc1ccccc1 (stereo unspecified)	–	72.25% and 63.23% and 81.29%
Cc1ccc(-c2nnc(CN3CCc4cnc(C)nc4C3)o2)cc1	–	3.206% and -6.075% and -3.091%
Cc1cnn(CCNCc2c(C(C)C)nn(C)c2Cl)c1	-5.882	–
CCc1n[nH]c(C2CN(Cc3nnc(C4CC4)o3)CCO2)n1 (stereo unspecified)	4.502	–
CCNc1cc2c(nn1)CCN(C(=O)c1ccc3c(c1)OCO3)C2	6.984	–
CC(C)C[C@H](N)COc1cccc(F)c1Oc1cccc(Cl)c1	0.9974	–
Cc1cnc(CCNc2cccc(CC3CCCNC3)n2)s1.Cl (stereo unspecified)	-6.2	–

SMILES	Percent Effect [%]	Percent Effect (10 mM as filed; unlikely as a test dose)
CC(C)c1n[nH]c(C(=O)Nc2ccncc2)c1Br	–	98.93% and 67.14% and 45.46%
CN(C)c1ncc(-c2ccc(C(N)=O)cc2)c(C2CNCCO2)n1 (stereo unspecified)	-5.327	–
Cc1cc(CN2CCC3(CC2)C(=O)NCCN3CC2CC2)oc1C	-0.5945	–
Cc1ccnc(NCCNC(=O)CCNC(=O)c2ccccc2F)c1	–	3.593% and 6.463%
CN1C(=O)CCCC12CCCN(C(=O)c1ccoc1)C2 (stereo unspecified)	8.123	–
Cc1[nH]/c(=N\C(=O)c2csc(NCC(C)C)n2)sc1C	–	72.35% and 45.27% and 35.24%
c1cc(CN2CCCC(c3nnc(-c4cnccn4)o3)C2)ccn1 (stereo unspecified)	8.33	–
CN1CCCN(C(=O)NCc2cccnc2-n2cccn2)CC1	-0.7887	–
Cl.Cn1ncc2c1CCCC2NCc1cccc(C(F)(F)F)c1 (stereo unspecified)	-3.477	–
COc1cc(N2C[C@@H]3COC[C@]3(COCc3ccccn3)C2)ncn1.O=C(O)C(F)(F)F.O=C(O)C(F)(F)F	7.967	–
CCc1nc(C2CCCN(C(=O)NCCOC)C2)no1 (stereo unspecified)	15.54	–
Cc1ccccc1OCCC(=O)N1CCC(c2nncn2C)CC1	–	2.17% and -2.919% and 0.9191%
CC1CCCN(C(=O)C2CCN(c3snc4ccccc34)CC2)C1 (stereo unspecified)	6.864	–
Cl.O=C(Nc1ccccn1)c1cncc(C2CCNCC2)n1	-0.4476	–
CC(C)(CO)Nc1cc(-c2ccncc2)ncn1	-5.504	–
COc1cccc(O[C@H]2CCN(c3nc(C)cc(C)n3)CC[C@@H]2O)c1	11.61	–
CCOc1ccc(CCCC(=O)N2CCC(C(=O)NC)C2)cc1C (stereo unspecified)	-7.967	–
CCN1CC2(CCOCC2)c2cc(NS(=O)(=O)CC)ccc21.O=C(O)C(F)(F)F	11.65	–
Cc1n[nH]c(C)c1CC(=O)NCc1ccccc1Cl	-5.904	–
CC(=O)Nc1ncc(S(=O)(=O)Nc2cccc(C)c2)s1	–	-25.8% and -18.95%
COc1cc(NC(=O)c2ccc(CN3CC[C@H](O)C3)cc2)cc(OC)c1	–	90.3% and 82.4%
COCCC(=O)N1CCCN(Cc2nccn2C(C)C)CC1	9.219	–
O=C(NCC1CCCCC1)NC1CCCc2c1cnn2CCO (stereo unspecified)	–	38.6% and 33.33% and 56.01%
CCN1CCN(Cc2coc(-c3cccc(F)c3)n2)CC1	–	64.85% and 77.13% and 53.15%

SMILES	Percent Effect [%]	Percent Effect (10 mM as filed; unlikely as a test dose)
CC(C(=O)Nc1ccnn1C(C)C)N1CCN(Cc2ccccc2)CC1 (stereo unspecified)	-6.509	–
COc1ccnc(N2CCN(CC(=O)N3CCOC(C)C3)CC2)n1 (stereo unspecified)	-0.9874	–
Cc1ccc(-c2cccc(CC3(C(=O)O)CCOCC3)c2)c(C)c1	-5.038	–
CN(Cc1ccoc1)c1ccc(-c2nccn2C)nn1	–	-6.958% and -8.789%
O=C(O)C(F)(F)F.O=C(O)C(F)(F)F.O=C1CC2(CCN(Cc3cccnc3)C2)CN1c1ccc2c(c1)OCO2 (stereo unspecified)	12.41	–
COc1ccc2cc(C3CN(C(=O)CN4CCCC4)CCO3)ccc2c1 (stereo unspecified)	–	56.27% and 53.19% and 50.16%
Cn1cc(N2CCCC(NCc3cccc4c3OCCCO4)C2)cn1 (stereo unspecified)	11.2	–
CCOCCCNC(=O)C1(C)CCC(=O)N1Cc1ccccc1F (stereo unspecified)	-5.282	–
Cc1oc(C)c(C(=O)NCc2ccccc2CN(C)C)c1C	1.894	–
Cc1ncsc1C(=O)NCc1ccnc(OCC(F)(F)F)c1	6.389	–
OCCN1CCN(Cc2coc(-c3cccc(Cl)c3)n2)CC1	-3.989	–
O=C(O)CCNC(=O)N1CCc2c([nH]c3ccc(Cl)cc23)C1	–	-34.22% and -28.29%
c1ccc(OCCN2CCc3c(ncn3C3CC3)C2)cc1	1.314	–
CC(=O)Nc1nc(C(=O)N2CCCC(c3cc(C)[nH]n3)C2)cs1 (stereo unspecified)	3.993	–
COc1ccc(C(CO)NC(=O)Nc2cccc(C(C)=O)c2)cc1 (stereo unspecified)	–	15.43% and 22.65%
c1cncc(CCc2nc(C3CC3)nn2-c2ccc3c(c2)OCCO3)c1	–	41.36% and 42.97%
CN(C)CCNc1ccc(-c2nc(-c3ccccc3F)no2)cn1	–	80.1% and 68.27%
CN(Cc1nccn1C)c1ccc(-c2nccn2C)nn1	–	-4.7% and -1.79%
Cc1ccccc1-n1c(C)cc(C(=O)N2CCn3c(C)nnc3C2)c1C	–	-10.25% and 8.528% and -8.016%
CC(=O)Nc1cc(CCC2CCN(C(=O)c3ccccn3)CC2)ccn1	–	2.531% and -14.73% and -5.68%
Cc1cc(C(=O)N2CCC3(C2)CN(c2cccnc2)C(=O)CN3C)[nH]n1.O=C(O)C(F)(F)F.O=C(O)C(F)(F)F (stereo unspecified)	9.444	–
Cc1cnn(CC2CN(Cc3nc4ccccc4nc3C)CCO2)c1 (stereo unspecified)	-7.63	–
CCc1nc(-c2cccc(C(=O)O)c2)no1	7.751	–
Cl.OC1(c2ccc(F)cc2)CCN(Cc2ccccc2N2CCCC2)CC1	10.2	–

SMILES	Percent Effect [%]	Percent Effect (10 mM as filed; unlikely as a test dose)
O=C1NC(=O)c2c3c(nc(O)c21)CCCC3	–	-19.04% and -16.96% and 3.732%
N#Cc1c(N)nc2c(c1C1CCOC1)CCc1cc(O)ccc1-2 (stereo unspecified)	4.476	–
CCOc1ncccc1C(=O)N1CCCC1Cn1nc(C)cc1C (stereo unspecified)	-1.877	–
NC(=O)C1CCN(Cc2csc(-c3ncccn3)n2)CC1	–	-22.27% and -16.43% and -15.46%
CC(C)c1nccn1-c1cncc(C2CCCN(C3CCCC3)C2)n1 (stereo unspecified)	-6.527	–
Cc1nc(-c2nc(C(=O)N(C)C)c3ccccn23)cn1C(C)C	–	38.79% and 23.46% and 42.96%
CC(C)(C)CC1CCCN1Cc1nc(-c2ccco2)no1 (stereo unspecified)	–	58.36% and 65.06%
CN1CCOC(C(=O)Nc2ccc3c(c2)nc(C(C)(C)C)n3C)C1 (stereo unspecified)	–	104.1% and 105.2%
Cc1ccnc(NC(=O)c2cnc(C3CCCNC3)cn2)c1 (stereo unspecified)	–	70.96% and 81.72% and 59.47%
O=C(O)[C@@H]1CN(C(=O)CC2CCCC2)C[C@H]1c1ccc(F)cc1	4.737	–
Cc1cc(C(=O)N2CCCC(n3cncn3)C2)no1 (stereo unspecified)	2.312	–
CC(C)N(Cc1nc(-c2cccs2)no1)CC1CCC(=O)N1 (stereo unspecified)	3.846	–
CSCC[C@H](N)c1nnc(SCc2cc(C)ccc2C)o1.Cl	-8.516	–
CC(C)CN(C)Cc1nc2c(cnn2C)c(=O)[nH]1	7.587	–
COCc1noc(-c2ccc(N3CCC[C@H]3CO)nc2)n1	–	100.4% and 89.16% and 80.89%
CCc1nc(CN2CCCN(Cc3cnn(C)c3)CC2)no1	-9.563	–
Cn1cc(CN2CCC3(CC2)CC(Nc2nccs2)CO3)cn1.O=C(O)C(F)(F)F (stereo unspecified)	18.81	–
CN1CCN(C2CCN(c3ccnc(-c4ccccc4)n3)CC2)C1=O	–	-12.56% and 9.01% and -14.11%
CCC(=O)N1CCC(Cc2ccccc2-c2cccc(C)c2)(C(N)=O)C1 (stereo unspecified)	2.181	–
CC(=O)N1CCc2ncc(CNC(=O)C3CCC3)n2CC1	-7.632	–
c1cc(N2CCOCC(Cc3ccc4[nH]ccc4c3)C2)ncn1 (stereo unspecified)	5.765	–
CCC(=O)N1CCC2(CC1)CNC(=O)c1cc(C)ccc1O2	7.401	–
CCn1ncc2c1CCCC2NCc1ccc2c(c1)CCO2 (stereo unspecified)	–	59.7% and 48.65% and 59.52%
CC(C(=O)N1CCN(Cc2ccc3c(c2)OCO3)CC1)n1ccnc1 (stereo unspecified)	3.608	–
